Here are results for 29 molecules from PubChem BioAssay (NCI).

The structures appear in SMILES notation. About 83,000 compounds went through this panel and 20% of them were active in at least one assay; those are over-represented in the sample as a whole.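 Cell lines were cultured in 96-well plates, exposed to a single compound concentration, and assessed for percent growth 48 hours later.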 Activity calls are given as the source filed them. The calls were made as follows: active = growth percent below 10; inactive = the rest.

The assay deals with UACC-62 melanoma. The experiment in a line: NCI-60 one-dose screen, 48 h (100 = growth as untreated, 0 = no growth, -100 = all killed). Particulars: 10 µM.
As for `COc1ccc(C2c3sc4ccc(C)cc4c3Oc3nc(N)nc(N)c32)cc1` (centres undefined), the growth was 63.4% (inactive).

`Cc1cc(N=C2NC(=O)S/C2=C\c2ccc(F)cc2)n[nH]1`: the growth is -19.6% (active).

For `Cn1cc(-c2nnc(N)nc2-c2c[nH]c3ccccc23)c2cc(Br)cnc21`, the growth is 24.3% (inactive).

For `O=C(CC(=O)Nc1ccc(Oc2ncnc3scc(Nc4n[nH]c(=S)s4)c23)cc1)Nc1ccc(Cl)cc1`, the growth was 53.6% (inactive).

For the molecule `O=C1NC2C=CC=CC2/C1=C1/SC(=S)N(C2CC(=O)N(c3ccc(Br)cc3)C2=O)C1=O` (centres undefined), the growth is 87.6% (inactive).

Take `CC1(C)CC(=O)C2=C(C1)N(Cc1ccc(C(=O)O)cc1)C1=C(C(=O)CC(C)(C)C1)C2c1ccc(Cl)cc1`: the growth is 89.9% (inactive).

On to `Cc1ccc2c(c1)C(=O)/C(=C/c1ccc([N+](=O)[O-])cc1)S2`, for which the growth was 73.2% (inactive).

`O=C(Nc1ccc(OCc2ccc(Cl)cc2)cc1)Nc1ccc(Cl)c(C(F)(F)F)c1`: the growth is 16.8% (inactive).

Consider `Cn1cc(-c2nc(N)nnc2-c2c[nH]c3ccccc23)c2cc(Br)cnc21`, for which the growth is 21.1% (inactive).

As to `O=C(CSc1nc2ccccc2c(=O)n1-c1ccc(Cl)cc1)Nc1ccc(-c2nc3ccccc3[nH]2)cc1`, the growth was -12.1% (active).

On to `Cc1ccc2c(c1)C(=O)/C(=C/c1c[nH]c3ccccc13)S2`, for which the growth was 54.4% (inactive).

Take `COc1cccc(O)c1/C=C1\SCc2cc3c(OC)cccc3[o+]c21`: the growth was 98.7% (inactive).

In the case of `COc1cc(C2CC(c3ccc(Oc4ccc(Cl)cc4)cc3)=NN2c2nc(-c3ccc(Cl)cc3)c(C#N)c(N3CCOCC3)n2)cc(OC)c1OC` (centres undefined), the growth is 91.2% (inactive).

Take `O=C(Nc1ccc(OCC(=O)c2ccc(Cl)cc2)cc1)Nc1ccc(Cl)c(C(F)(F)F)c1`: the growth is 18.1% (inactive).

For `Cc1ccc2sc3c(c2c1)Oc1nc[nH]c(=O)c1C3c1cccc(F)c1` (centres undefined), the growth was 74.5% (inactive).

For the molecule `Cc1cc(N=C2NC(=O)/C(=C/c3cc(C(C)(C)C)c(O)c(C(C)(C)C)c3)S2)n[nH]1`, the growth is 8.86% (active).

As to `COc1ccc(C2c3sc4ccc(C)cc4c3Oc3nc[nH]c(=O)c32)cc1` (centres undefined), the growth is 59.2% (inactive).

With `COc1cccc(C(=O)CSc2nc(-c3ccc(OCc4ccccc4)c(OC)c3)c(C#N)c(=O)[nH]2)c1`, the growth was 90.9% (inactive).

For `Cc1ccc(COc2ccc(NC(=O)Nc3ccc(Cl)c(C(F)(F)F)c3)cc2)cc1`, the growth is 60.5% (inactive).

With `CC(C)(C)c1cc(/C=C2\S/C(=N/c3ncn[nH]3)NC2=O)cc(C(C)(C)C)c1O`, the growth was 1.85% (active).

On to `Cn1cc(/C=C(/SS/C(=C/c2cn(C)c3cccc(C(=O)O)c23)C(=O)O)C(=O)O)c2c(C(=O)O)cccc21`, for which the growth is 92.3% (inactive).

In the case of `COc1ccc(C(=O)COc2ccc(NC(=O)Nc3ccccc3)cc2)cc1`, the growth was 80% (inactive).

`CCn1c(SCC(=O)Nc2ccc(-c3nc4ccccc4[nH]3)cc2)nc2ccccc2c1=O`: the growth was -81.7% (active).

With `O=C(Nc1ccc(OCc2ccc(F)cc2)cc1)Nc1ccc(Cl)c(C(F)(F)F)c1`, the growth was 6.53% (active).

Turning to `O=C(CC(=O)Nc1ccc(Oc2ncnc3scc(Nc4n[nH]c(=S)s4)c23)cc1)Nc1ccc(Br)cc1`, the growth is 82.2% (inactive).

For `COc1ccc(C(=O)COc2ccc(NC(=O)Nc3ccc(Cl)c(C(F)(F)F)c3)cc2)cc1`, the growth is 7.25% (active).

With `O=C(Nc1ccc(Oc2ncnc3scc(Nc4n[nH]c(=S)s4)c23)cc1)C1(C(=O)Nc2cccc(C(F)(F)F)c2)CC1`, the growth was 86.5% (inactive).

Regarding `O=C1NC(=S)S/C1=C\c1cn(-c2ccccc2)nc1-c1ccc([N+](=O)[O-])cc1`, the growth was 8.03% (active).

For the molecule `O=C(CSc1nc2ccccc2c(=O)n1-c1ccc(Cl)cc1)Nc1ccc(-c2nc3ccc([N+](=O)[O-])cc3[nH]2)cc1`, the growth was 36.9% (inactive).
